# Measured values published in PubChem BioAssay.
# Results with a measured potency or affinity are listed apart. Results filed as inconclusive are left out. Unmarked numbers belong to inactive results. Active and inactive are the calls of the source.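 The calls were made as follows, unless noted: active = a dose-response fit showing signal loss, with half-maximal concentration no higher than twice the top tested dose; inconclusive = flat fit between 30% and 70% signal loss, or poor fit; inactive = the rest.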
# Assays:
# [1] = C. neoformans lysis by adenylate kinase leakage – AK release luminescence, cherry-picks, dose response (AID 687000;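 active = fitted dose curve reaches 40% lysis signal rise at or below the highest valid concentration tested for that sample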;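 also: luminescent detection of adenylate kinase leaking from lysed yeast; 0% = median neutral control signal and 100% = double that signal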)
# [2] = viability loss in HepG2 hepatoma cells – cell-based, cherry-picks, set 2, cytotoxicity control, dose response (AID 687002)
# [3] = viability loss in HeLa cells – cell-based, ATP luminescence, cherry-pick samples, cytotoxicity control, dose response (AID 687004;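 active = a fitted half-maximal concentration no higher than twice the top valid tested dose, with signal falling as cells die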;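 also: 0% = neutral control median and -100% = staurosporine 10 µM control median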)
# [4] = fungal growth arrest, C. neoformans – Alamar Blue, cherry-picks, dose response (AID 686998;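 active = falling signal with fitted half-maximal potency no higher than twice the top valid tested dose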)
# [5] = RMG-1 ovarian cancer cell viability loss – cherry-pick, dose response (AID 687029;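 active = signal drop whose fitted half-maximal concentration is at most twice the top valid dose, in every test run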;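 also: cells exposed to compound for 96 hours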)
# [6] = IOSE-T80 viability loss, PAX8-independent line – cell-based, cherry-pick, selectivity assay for PAX8 inhibitor project, dose response (AID 687032;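 active = fitted half-maximal concentration for viability loss no higher than twice the top valid dose, in every repeat run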;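 also: cells exposed to compound for 96 h before reading; 0% = neutral control wells and -100% = 2 µM mitoxantrone kill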)
# [7] = CMV-driven luciferase expression suppression in HEK293 – cell-based, luminescence, dry powder, counter-screen for Pax8 inhibitor project, dose response (AID 743020;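 active = signal-lowering compounds whose fitted half-maximal concentration is at or below twice the top tested dose in every run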;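 also: HEK293 cells stably expressing the CMV luciferase reporter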)
# [8] = general cell-killing toxicity readout – plate reader, dry powder samples, cytotoxicity control for PAX8 inhibitor project, dose response (AID 743021; call rule not given here)
# [9] = IGROV1 cell killing – plate reader, dry powder samples, PAX8 inhibitor project, dose response (AID 743043; call rule not given here;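 also: more negative means fewer viable cells or more cytotoxicity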)
# [10] = OVCAR-3 cell viability loss – plate reader, dry powder samples, PAX8 inhibitor project, dose response (AID 743044; call rule not given here); settings: max activity: at 35 µM, stronger effect = lower value unless noted
# [11] = toxicity toward immortalized ovarian surface epithelium – cell-based, plate reader, dry powder samples, cytotoxicity control for PAX8 inhibitor project, dose response (AID 743045; call rule not given here;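 also: 0% = neutral control median and -100% = positive control median; more negative values mean more cell killing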)
# [12] = OVCAR8 cell viability loss – plate reader, dry powder samples, PAX8 project, dose response (AID 743197; call rule not given here)
structure (smiles),measurement,setting,value
Cc1ccc2cc(NC(=O)c3ccccc3)ccc2n1,outcome,[1],inactive
same,outcome,[2],inactive
COC(=O)C1=C(C)N(Cc2ccc(Br)cc2)C(=S)NC1c1cccc(Br)c1 (configuration not stated),outcome,[1],inactive
same,outcome,[2],inactive
Cc1ccc(N(CC(=O)NCCSCc2ccco2)S(=O)(=O)c2ccc(F)cc2)cc1,outcome,[1],inactive
same,outcome,[2],inactive
same,outcome,[3],inactive
COCC(=O)NC[C@H]1N[C@H](CO)[C@H]1c1ccc(C2=CCCC2)cc1,outcome,[4],inactive
same,outcome,[2],inactive
same,outcome,[3],inactive
COc1cccc(S(=O)(=O)N(C)C[C@@H]2OCc3ccccc3-c3ccccc3C(=O)N([C@@H](C)CO)C[C@@H]2C)c1,outcome,[4],inactive
same,outcome,[2],inactive
same,outcome,[3],inactive
same,outcome,[5],inactive
same,outcome,[6],inactive
same,outcome,[7],inactive
same,outcome,[8],inactive
same,outcome,[9],inactive
same,max activity,[10],"-40.1% [at 8 µM, stronger effect = lower value]"
same,outcome,[11],inactive
same,outcome,[12],inactive
COc1ccccc1CNC(=S)NCc1ccc(Cl)cc1,outcome,[4],inactive
same,outcome,[2],inactive
same,outcome,[3],inactive
O=C(CC1CC1)N1[C@@H]2CN(S(=O)(=O)c3ccccc3)c3ccccc3[C@@H]2[C@@H]1CO,outcome,[4],inactive
same,outcome,[3],inactive
N#C[C@H]1[C@@H](c2ccc(C#CCC3CCCC3)cc2)[C@@H](CO)N1C(=O)c1ccccn1,outcome,[1],inactive
same,outcome,[2],inactive
Cc1cccc(NC(=S)NN(Cc2ccccc2)c2ccccc2)c1C,outcome,[1],inactive
same,outcome,[2],inactive
COc1cc(NC(=O)CN2CCN(S(=O)(=O)c3ccc(C(C)C)cc3)CC2)cc(OC)c1,outcome,[1],inactive
same,outcome,[2],inactive
same,outcome,[3],inactive
Cc1ccc(N2CCN(C(CCc3ccccc3)C(=O)Nc3c(C)cccc3C)CC2)cc1 (configuration not stated),outcome,[1],inactive
same,outcome,[2],inactive
CC(C)CC#Cc1cnc2c(c1)C(=O)N([C@H](C)CO)C[C@H](C)[C@H](CN(C)C(=O)c1cccnc1)O2,outcome,[4],inactive
same,outcome,[2],inactive
same,outcome,[3],inactive
C[C@H]1CN([C@@H](C)CO)S(=O)(=O)c2ccc(Br)cc2O[C@@H]1CN(C)C(=O)CCN1CCCCC1,outcome,[4],inactive
same,outcome,[2],inactive
same,outcome,[3],inactive
COc1ccc(S(=O)(=O)N[C@H]2C=C[C@H](CC(=O)N3CCC(Cc4ccccc4)CC3)O[C@@H]2CO)cc1,outcome,[4],inactive
same,outcome,[2],inactive
same,outcome,[3],inactive
CN1CCN(CCCNC(=O)c2ccc(/C=C3\Oc4ccccc4N(Cc4ccccc4F)C3=O)cc2)CC1,outcome,[1],inactive
same,outcome,[2],inactive
CC(C)CC#Cc1ccc2c(c1)O[C@H](CN(C)C(=O)C1CCC1)[C@@H](C)CN([C@@H](C)CO)S2(=O)=O,outcome,[1],inactive
same,outcome,[2],inactive
CC(=O)c1sc(NC(=O)C2(F)C(F)(F)C(F)(F)C(F)(F)C(F)(F)C2(F)F)nc1C,outcome,[1],inactive
same,outcome,[2],inactive
Cc1cccc(C)c1NC(=O)CN(C)C(=O)CC1CC2CCC1C2 (configuration not stated),outcome,[1],inactive
same,outcome,[2],inactive
same,outcome,[3],inactive
CC(=O)c1sc(NC(=O)c2cc(-c3ccccc3)nn2-c2ccccc2)nc1C,outcome,[1],inactive
same,outcome,[2],inactive
Cc1ccc(NC(=O)N2CCCC2C(=O)Nc2c(C)cc(C)cc2C)cc1 (configuration not stated),outcome,[4],inactive
same,outcome,[2],inactive
same,outcome,[3],inactive
C[C@H](CO)N1C[C@H](C)[C@@H](CN(C)Cc2ccc(-c3ccccc3)cc2)Oc2ccc(NC(=O)Nc3ccc(C(F)(F)F)cc3)cc2C1=O,outcome,[4],inactive
same,outcome,[2],inactive
same,outcome,[3],inactive
C(=Nn1cnnc1)c1ccc2c(c1)CCC2,outcome,[1],inactive
same,outcome,[2],inactive
C[C@@H]1CN([C@@H](C)CO)C(=O)Cc2cc(NS(=O)(=O)c3ccccc3)ccc2O[C@@H]1CN(C)Cc1ccc(Cl)c(Cl)c1,outcome,[1],inactive
same,outcome,[2],inactive
Cc1ccc(-n2ncc3c(SCC(N)=O)ncnc32)cc1C,outcome,[1],inactive
same,outcome,[2],inactive
O=C(C1CCOCC1)N1C[C@H]2[C@@H](c3ccccc31)[C@@H](CO)N2Cc1ccccc1Cl,outcome,[1],inactive
same,outcome,[2],inactive
Cc1ccc(NC(=S)Nc2ccc(Cl)c(Cl)c2)c(OC(F)F)c1,outcome,[1],inactive
same,outcome,[2],inactive
O=C(NCCN1CCCCC1)[C@H]1N[C@H]2c3ccc(-c4ccncc4)c(=O)n3C[C@H]2[C@@H]1CO,outcome,[4],inactive
same,outcome,[2],inactive
same,outcome,[3],inactive
C/C=C/c1ccc([C@@H]2[C@H]3CN(C(=O)Nc4ccc(OC)cc4)CCCCN3[C@H]2CO)cc1,outcome,[1],inactive
same,outcome,[2],inactive
Cc1ccc(NC(=O)C(=O)NCCCN2CCCC2=O)c(C)c1,outcome,[1],inactive
same,outcome,[2],inactive
same,outcome,[3],inactive
C[C@@H]1CN([C@H](C)CO)S(=O)(=O)c2ccc(-c3ccccc3)cc2O[C@H]1CN(C)C(=O)C1CCCCC1,outcome,[1],inactive
same,outcome,[2],inactive
CNC[C@@H]1OCCCC[C@@H](C)Oc2ccc(NS(=O)(=O)c3ccc(Cl)cc3)cc2C(=O)N([C@H](C)CO)C[C@H]1C,outcome,[4],inactive
same,outcome,[2],inactive
same,outcome,[3],inactive
O=C(c1ccco1)N1N=C(c2cccs2)CC1c1ccc(F)cc1 (configuration not stated),outcome,[1],inactive
same,outcome,[2],inactive
same,outcome,[3],inactive
O=C(CSc1nc(CCC2CCCC2)nc2ccccc12)NCc1ccc2c(c1)OCO2,outcome,[1],inactive
same,outcome,[2],inactive
same,outcome,[3],inactive
C/C=C/c1ccc([C@@H]2[C@@H](CNC(=O)C3CCC3)N(C(=O)NCCC)[C@H]2CO)cc1,outcome,[1],inactive
same,outcome,[2],inactive
same,outcome,[3],inactive
CCCC(=O)N1CCC1(C)C(=O)Nc1ccc(C)cc1 (configuration not stated),outcome,[4],inactive
same,outcome,[2],inactive
same,outcome,[3],inactive
CO[C@@H]1CN(C)C(=O)c2cc(NC(=O)C3CCOCC3)ccc2OC[C@H](C)NC[C@@H]1C,outcome,[1],inactive
same,outcome,[2],inactive
same,outcome,[3],inactive
CC(C)CC#Cc1cnc2c(c1)C(=O)N([C@@H](C)CO)C[C@H](C)[C@H](CN(C)C(=O)c1ccc3c(c1)OCO3)O2,outcome,[1],inactive
same,outcome,[2],inactive
same,outcome,[3],inactive
Cc1cccc(OCC(=O)NCc2ccc(F)cc2)c1,outcome,[1],inactive
same,outcome,[2],inactive
same,outcome,[3],inactive
C/C=C/c1ccc([C@@H]2[C@@H](C#N)N(S(=O)(=O)c3cccc(F)c3)[C@@H]2CO)cc1,outcome,[1],inactive
same,outcome,[2],inactive
same,outcome,[3],inactive
O=C(C[C@@H]1C=C[C@@H](NC(=O)Nc2cc(F)ccc2F)[C@H](CO)O1)NCCCN1CCOCC1,outcome,[1],inactive
same,outcome,[2],inactive
same,outcome,[3],inactive
Cc1cccc(C)c1NC(=O)C1(NC(=O)C2CCC(=O)N2)CCCCC1 (configuration not stated),outcome,[1],inactive
same,outcome,[2],inactive
same,outcome,[3],inactive
C[C@H]1CN([C@@H](C)CO)C(=O)c2cc(-c3ccccc3)cnc2O[C@@H]1CN(C)C(=O)c1ccccn1,outcome,[1],inactive
same,outcome,[2],inactive
same,outcome,[3],inactive
Cc1ccccc1S(=O)(=O)N[C@@H]1CC[C@H](CCNS(=O)(=O)c2cccc(F)c2)O[C@H]1CO,outcome,[1],inactive
same,outcome,[2],inactive
same,outcome,[3],inactive
O=C(NC(=S)Nc1ccccc1[N+](=O)[O-])c1ccccc1,outcome,[1],inactive
same,outcome,[2],inactive
same,outcome,[3],inactive
COc1ccc(NC(=O)CN2CCN(S(=O)(=O)c3ccc(C(C)C)cc3)CC2)cc1OC,outcome,[1],inactive
same,outcome,[2],inactive
same,outcome,[3],inactive
Cc1cccc(OCC(=O)NCc2ccccc2)c1,outcome,[1],inactive
same,outcome,[2],inactive
same,outcome,[3],inactive
COCCN1C(=O)CCC1(C)C(=O)Nc1c(C)cccc1C (configuration not stated),outcome,[1],inactive
same,outcome,[2],inactive
same,outcome,[3],inactive
O=C(CN(c1ccccc1)S(=O)(=O)c1ccc(F)cc1)NC1CCCCCC1,outcome,[1],inactive
same,outcome,[2],inactive
same,outcome,[3],inactive
CC=Cc1ccc2n(c1=O)C[C@@H]1[C@@H](CO)[C@H](C(=O)NCc3ccc4c(c3)OCO4)[C@H]2N1C(=O)C1CC1 (mixture of isomers),outcome,[1],inactive
same,outcome,[2],inactive
same,outcome,[3],inactive
CO[C@H]1CC[C@@H]2CCOc3c(C#N)cccc3C(=O)N(C)C[C@@H](OC)[C@@H](C)C(=O)N(C)C[C@@H]1O2,outcome,[1],inactive
same,outcome,[2],inactive
same,outcome,[3],inactive
CO[C@H]1CN(C)C(=O)c2ccc(NC(=O)NC(C)C)cc2OC[C@@H](C)NC[C@H]1C,outcome,[1],inactive
same,outcome,[2],inactive
same,outcome,[3],inactive
CCCNC(=O)C[C@H]1CC[C@H]2[C@@H](COC[C@@H](O)CN2S(=O)(=O)c2ccc(Oc3ccccc3)cc2)O1,outcome,[1],inactive
same,outcome,[2],inactive
same,outcome,[3],inactive
C[C@@H]1CCCCO[C@@H](CN(C)C(=O)NC2CCCCC2)[C@H](C)CN([C@@H](C)CO)C(=O)c2cc(NS(=O)(=O)c3cn(C)cn3)ccc2O1,outcome,[1],inactive
same,outcome,[2],inactive
same,outcome,[3],inactive
C[C@H]1CN([C@@H](C)CO)C(=O)Cc2cc(NC(=O)C3CC3)ccc2O[C@@H]1CN(C)C(=O)Nc1cccc2ccccc12,outcome,[1],inactive
same,outcome,[2],inactive
same,outcome,[3],inactive
Cc1cc(C)c(NC(=O)CN2CCCCCC2)c(C)c1,outcome,[1],inactive
same,outcome,[2],inactive
same,outcome,[3],inactive
O=C(CN(c1ccc(F)cc1)S(=O)(=O)c1ccccc1)NCCSC1CCCCC1,outcome,[1],inactive
same,outcome,[2],inactive
same,outcome,[3],inactive
Fc1cccc(CCN2C(=S)NC[C@@H]2Cc2ccccc2)c1,outcome,[1],inactive
same,outcome,[2],inactive
same,outcome,[3],inactive
CC(=O)NC12CC3CC(C1)CC(C(=O)NCC(=O)Nc1c(C)cc(C)cc1C)(C3)C2,outcome,[1],inactive
same,outcome,[2],inactive
same,outcome,[3],inactive
O=C(NC[C@H]1[C@H](c2ccccc2)[C@H](CO)N1C(=O)Cc1cccnc1)C1CCC1,outcome,[1],inactive
same,outcome,[2],inactive
same,outcome,[3],inactive
CCCC(=O)N1CCC1(C)C(=O)Nc1cc(C)ccc1C (configuration not stated),outcome,[1],inactive
same,outcome,[2],inactive
same,outcome,[3],inactive
Cc1noc(C)c1S(=O)(=O)Nc1ccc2c(c1)C(=O)N([C@@H](C)CO)C[C@@H](C)[C@H](CN(C)Cc1ccc3c(c1)OCO3)OCCCC[C@H](C)O2,outcome,[1],inactive
same,outcome,[2],inactive
same,outcome,[3],inactive
Cc1cccc(NC(=O)CN(C)C(=O)C2CCCC2)c1C,outcome,[1],inactive
same,outcome,[2],inactive
same,outcome,[3],inactive
